ALDH1A1 block – blocks purified human ALDH1A1 activity; AID 1030; Purified ALDH1A1, NADH fluorescence, propionaldehyde substrate; Potency, µM (doses to about 75.3 µM), without a hit: top-dose activity, negative = inhibition, usual class: inhibitors; actives 7.3% (n = 220,000); P00352;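 note: potency is the fitted concentration of half-maximal effect; plate controls were no enzyme wells and a reference inhibitor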
PNC inhibitor – blocks assembly of the perinucleolar compartment; PC3M PTB-GFP, PNC prevalence imaging, 16 h; active compounds read low; actives 3.1% (n = 140,000); activity change (PNC), negative = inhibition, % at 10 µM; AID 2417;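 active = readout at or below -70, meaning at least 70% loss of cells showing the perinucleolar compartment, a nuclear body marking cancer cells; inconclusive = readout between -30 and a set limit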;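 note: plate controls were DMSO wells for no effect and camptothecin positive control wells for full effect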
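PC3M cells stably expressing PTB-GFP, 750–1000 cells/well, treated 16 h at 37 °C with compound (23 nl of library stock), in duplicate. After paraformaldehyde fixation and Hoechst stain, imaged at 20x; PNC prevalence scored by image analysis.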
HPGD block – blocks human HPGD enzyme activity; P15428; purified HPGD, NADH fluorescence kinetic, PGE2 substrate; Potency, µM, inactives show top-dose activity change, negative = inhibition, hits mostly inhibitors; actives 4.3% (n = 150,000); AID 894; note: potency is the fitted concentration of half-maximal effect
Target sequence (P15428 whole entry, looked up): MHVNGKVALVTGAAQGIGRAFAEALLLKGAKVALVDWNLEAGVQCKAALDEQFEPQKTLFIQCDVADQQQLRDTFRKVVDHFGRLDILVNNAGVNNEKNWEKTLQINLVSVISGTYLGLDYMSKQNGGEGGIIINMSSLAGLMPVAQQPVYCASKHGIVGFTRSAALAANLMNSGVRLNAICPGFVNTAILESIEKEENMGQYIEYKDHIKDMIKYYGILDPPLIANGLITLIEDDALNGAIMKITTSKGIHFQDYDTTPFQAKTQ
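20 nM HPGD preincubated 15 min at room temperature with compound in 50 mM Tris-HCl pH 8, 0.01% Tween 20. Started with 1 mM NAD+ and 30 uM prostaglandin E2; NADH fluorescence (360/450 nm) read 5 times over 30-s intervals, last minus first.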
The depositor's hits bear a star; ? = inconclusive; / = no result given; [ ] = remark or other dose. In the library only some 11% were active in any assay of this set; here they are far more common. Unless noted, calls come from the whole dose curve; as a rule, active = well fitted inhibition curve with a large enough effect (not every such curve was filed as active); inconclusive = small, poorly fitted or top-dose-only effect, or another doubt; inactive = no such curve, though single readings can be large or run the other way. Unless noted, % is set by controls: 0 for no effect and ±100 for the full control effect.

SMILES	ALDH1A1 block	PNC inhibitor	HPGD block
Cc1ccc(O)c(C2=NOC(O)(C(F)(F)F)C2)c1 (stereo not drawn)	3%	20	14µM*
CC(=O)Nc1cc(NC(=O)C2C3C=CC(C3)C2C(=O)O)ccc1Cl (stereo not drawn)	-5%	4	-9%
COc1ccc(NC(=O)CSc2nc3ccccc3c3nc4ccccc4n23)cc1	-12%	34	-25%
Cc1nc(N2CCN(C(=O)c3ccco3)CC2)c2c3c(sc2n1)CCC3	?	-6	28µM*
CCN(CC)C(NC(=O)Cc1ccccc1)C(Cl)(Cl)Cl (stereo not drawn)	?	-8	14µM*
COCOc1c2c(c(OCOC)c3c(OCOC)cccc13)/C(=N/NS(C)(=O)=O)C1=C2CCCC1	-14%	/	?
COc1ccc(N(C(=O)C(C)C)S(=O)(=O)c2ccc3c(c2)n(C)c(=O)n3C)cc1	2%	5	-7%
O=C(COC(=O)Cc1cccc(C(F)(F)F)c1)Nc1ccc2c(c1)OCCO2	0%	85	-13%
COc1ccc(CONS(=O)(=O)c2ccc(NC(C)=O)cc2)cc1Cl	-8%	7	-9%
CSc1ccccc1NC(=O)COc1ccc(Cl)cc1Cl	0%	?	/
CCc1c(C)nc2c(C)cccc2c1SCCC#N	7.9µM*	/	/
O=C(COC(=O)CCCc1nc2ccccc2s1)Nc1ncc(Cl)cc1Cl	-6%	31	-2%
O=C(N/N=C/C=C/c1ccco1)c1cnccn1	3.2µM*	/	/
O=C(c1ccc2ccccc2n1)N1CCN(c2ccccc2O)CC1	?	-96*	-23%
CCCC(C)C(=O)OCC(=O)Nc1ccc(Br)cc1 (stereo not drawn)	11µM*	/	/
O=C(NCc1ccccc1F)C1CCCN(C(=O)NC2CCCCC2)C1 (stereo not drawn)	3%	-124*	-12%
COc1ccc(OCC(=O)Nc2cccc(C(=O)Nc3ccccc3C(=O)O)c2)cc1	20µM*	?	?
Cc1ccc(N2C(=O)C3ON(c4ccccc4)C(c4ccncc4)C3C2=O)c(C)c1 (stereo not drawn)	?	19	-12%
O=C(CC(c1ccccc1)c1ccco1)N1CCOCC1 (stereo not drawn)	40µM*	-3	18µM*
COc1ccc(OCC(=O)Nc2ccccc2O)cc1	1%	5	-26%
CCOC(=O)c1cc2occc2n1CC(=O)Nc1ccc(OC)cc1OC	5%	-24	-3%
CCOC(=O)c1cc(-c2ccccc2)sc1NC(=O)c1ccc(OC)cc1	?	54	3.5µM*
N#CCCn1ncn(-c2ccccc2)c1=S	4%	-8	-4%
CC(Nc1oc(-c2ccco2)nc1C#N)c1ccccc1 (stereo not drawn)	?	-10	?
Cc1ccc(S(=O)(=O)N2CCC(C(=O)Nc3nnc(C45CC6CC(CC(C6)C4)C5)s3)CC2)cc1	5%	116	-9%
SMILES	ALDH1A1 block	PNC inhibitor	HPGD block
CC(=O)Nc1scc(-c2ccccc2)[n+]1-c1ccc(C)cc1	3%	/	/
N#Cc1c(C(F)(F)F)cc(-c2ccccc2Cl)[nH]c1=O	?	27	?
Cc1nn(C(C)C(=O)N2CCOCC2)c(C)c1[N+](=O)[O-] (stereo not drawn)	2%	35	-9%
Cc1cccc(NC(=O)CCNS(=O)(=O)c2cccc3nonc23)c1	18%	/	/
COc1cc(NC(=O)C/C(C)=N/NC(=O)C(OC)c2ccccc2)c(OC)cc1Cl (stereo not drawn)	5%	?	-5%
c1ccc(-c2cc(CSc3nc4ccccc4[nH]3)on2)cc1	-7%	-24	-2%
CCCCC(=O)N1CCCC(c2nc3c(nnn3Cc3cc(C)ccc3C)c(=O)[nH]2)C1 (stereo not drawn)	?	?	2.2µM*
CCCn1c(N)c(C(=O)CSc2nnnn2-c2ccc(O)cc2)c(=O)n(C)c1=O	-9%	26	-15%
CCn1nnnc1SCC(=O)Nc1cccc(NC(C)=O)c1	-16%	34	-10%
COc1ccc2nc(SCC(=O)Nc3ccc4sc(C)nc4c3)c(C#N)cc2c1	12%	?	-7%
COc1ccccc1CN1CCC2(CCNCC2)CC1	8%	/	-12%
CCNC(=O)CCS(=O)(=O)c1ccc2ccccc2c1	?	-16	32µM*
COc1cc([N+](=O)[O-])ccc1NC(=S)Nc1cc(C(=O)OC(C)C)cc(C(=O)OC(C)C)c1	?	-24	-27%
Cc1ccc(NC(=O)C(SCC(=O)O)c2ccccc2)cc1C (stereo not drawn)	?	-29	-10%
COC(=O)CC1C(=O)NCCN1Cc1cn(-c2ccc(C)cc2)nc1-c1cccc(C)c1 (stereo not drawn)	-7%	/	/
CCOc1ccccc1Nc1nnc(SC(C)C(=O)Nc2nc(-c3ccccc3)cs2)s1 (stereo not drawn)	-8%	?	-8%
CCn1nc(C)c(NC(=O)Nc2cccc(Cl)c2Cl)c1C	4%	/	/
O=[N+]([O-])c1ccc(/C=N/Nc2nc(N3CCOCC3)nc(N3CCOCC3)n2)cc1	0%	/	/
c1ccc(Nc2nc3ccccc3n3cnnc23)cc1	-4%	27	?
C[C@H](NC(=O)c1nc[nH]c1C(=O)NC(c1ccccc1)c1ccccc1)C(=O)OC(C)(C)C	2µM*	/	/
CCCNC(=O)c1ccc(CNc2c(N3CCC(C(=O)OCC)CC3)c(=O)c2=O)cc1	?	-17	4.5µM*
Cc1cccc(CN2CCc3c(OCC(=O)N4CCCc5ccccc54)cccc3C2=O)c1	16µM*	-19	-25%
COc1ccc(N2CCN(C(c3cc(OC)ccc3OC)c3nnnn3CC3CCCO3)CC2)cc1 (stereo not drawn)	-6%	?	1%
CC1(C)Cc2c(c(N3CCOCC3)nc3snc(Br)c23)CO1	?	-84*	-13%
O=C(COc1ncnc2ccccc12)NCc1ccco1	-6%	/	/
SMILES	ALDH1A1 block	PNC inhibitor	HPGD block
Cc1ccc(Sc2ccc(NC(=O)CCl)cc2)c(C)c1	-6%	-27	11µM*
Cc1ccc(S(=O)(=O)Nc2cc(C(F)(F)F)ccc2N2CCOCC2)c(C)c1	?	-21	-19%
O=C(Cc1cccs1)NNC(=O)c1ccc(F)cc1	13%	-27	-3%
[O-][N+](CCO)(CCO)c1ncnc2nc[nH]c12	4%[13.5 µM]	/	-11%
CCC(C)Nc1nnnc2c1sc1nc3c(cc12)COC(C)(C)C3 (stereo not drawn)	10µM*	/	/
FC(F)(F)c1cccc(NC(=S)NCc2ccccc2)c1	7%	15	28µM*
CCOCCCNc1nc(C)nc2c1nnn2Cc1c(F)cccc1Cl	8.9µM*	/	/
COc1ccc(C2CC(=O)c3sc(NC(C)=O)nc3C2)cc1 (stereo not drawn)	-6%	43	?
Cc1onc(-c2ccccc2)c1-c1ccnn1S(=O)(=O)c1ccc(Cl)cc1	7.9µM*	/	/
COc1cc2c(cc1OC)C(c1ccc(-c3ccc(Cl)cc3Cl)o1)=NCC2	1%	?	-4%
COc1ccc(-c2coc3cc(OC)cc(O)c3c2=O)cc1	-1%	38	-18%
O=C(Oc1cccc(Nc2ncnc3ccccc23)c1)c1ccccc1Cl	-1%	?	?
COc1ccc2ccccc2c1/C=N/NC(=O)c1cccc(Br)c1	-3%	-17	-17%
Nc1c(C(=O)c2ccco2)oc2ccccc12	4%	/	/
COc1ccc(NC(=O)CSC2=NCCN2)cc1	-9%	/	/
C=C(C(C)=O)C(O)c1ccc(C(F)(F)F)cc1 (stereo not drawn)	1%	/	-6%
CCCCCC(=O)NNC(=O)c1ccc(F)cc1	9%	65	0%
